This is one part of the list. Calls of active or inactive are those of the source. The rule behind the calls is not given here.
Target: Hepatocyte nuclear factor 4-alpha (Homo sapiens) (UniProt P41235)
Assay: HNF4-alpha DNA association modulation retest – biochemical, fluorescence polarization, FITC-DNA, confirmation (AID 1224897)
Conditions: HNF4A-FITC DNA binding, 1 h, at 12.5 µM, active compounds read high

Sequence of Hepatocyte nuclear factor 4-alpha (Homo sapiens) (P41235 whole entry, looked up): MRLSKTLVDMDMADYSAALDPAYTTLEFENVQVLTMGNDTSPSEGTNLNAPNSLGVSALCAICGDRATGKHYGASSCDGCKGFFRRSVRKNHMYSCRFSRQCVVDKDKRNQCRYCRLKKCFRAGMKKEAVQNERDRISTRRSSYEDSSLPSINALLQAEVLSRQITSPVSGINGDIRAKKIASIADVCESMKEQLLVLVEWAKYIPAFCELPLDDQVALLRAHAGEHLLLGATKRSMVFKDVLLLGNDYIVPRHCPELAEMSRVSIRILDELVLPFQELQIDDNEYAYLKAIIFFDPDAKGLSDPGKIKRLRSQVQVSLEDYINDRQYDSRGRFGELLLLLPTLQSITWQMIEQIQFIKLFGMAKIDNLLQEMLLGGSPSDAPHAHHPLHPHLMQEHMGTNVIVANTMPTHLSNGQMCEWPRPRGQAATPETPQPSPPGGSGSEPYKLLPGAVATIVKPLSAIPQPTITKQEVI

Compound | activity change
C#CCOCCOCCOCCNc1nc(N2CCN(C(=O)C([C@@H](C)O)n3cc([C@@H](N)CCCCN)nn3)CC2)nc(N2CCN(C(=O)[C@H](CCCCN)n3cc(CN)nn3)CC2)n1 (some centres undefined) | 108% (active)
Cc1cccc(COc2ccccc2/C=N/Nc2ccc([N+](=O)[O-])cc2)c1 | 56.9% (active)
COc1ccc(-c2nc3cc(C)ccn3c2NC2CCCCC2)cc1SC1CCCCC1 | 37.6% (active)
O=C1/C(=C/c2coc3ccc(O)cc3c2=O)SC(=S)N1c1ccccc1 | 57% (active)
C/C(=N/Nc1nc(-c2ccccc2)c(CC(=O)O)s1)c1ccccc1 | 57.6% (active)
Cn1cccc1/C=C1\SC(=S)N(NC(=O)c2ccc(Cl)cc2)C1=O | 72.5% (active)
Fc1cccc(Cc2c(-c3cccc(Cl)c3)nc3ccc(Br)cn23)c1 | 51% (active)
Cn1c2ccccc2c2cc(/C=C(\NC(=O)c3ccccc3)C(=O)NCC(=O)O)ccc21 | 45.6% (active)
CCC(C)N1C(=O)S/C(=C/c2ccc(Sc3nc4ccccc4[nH]3)o2)C1=O (centres undefined) | 76.4% (active)

Source: PubChem BioAssay AID1224897 (Sanford-Burnham Center for Chemical Genomics, 2016)
